# An excerpt weighted towards active compounds, which were near 4.7% of everything screened.
# TRHR PAM = TRH receptor (human) allosteric enhancement; enhancement, % at 2 µM; P34981; TRHR cells, fluo-8 calcium fluorescence, EC20 TRH enhancement; hit rate 0.66% among 360,000; in the data active = enhancement above about 30%; also: 0% is about no effect
# Target sequence (P34981 whole entry, looked up): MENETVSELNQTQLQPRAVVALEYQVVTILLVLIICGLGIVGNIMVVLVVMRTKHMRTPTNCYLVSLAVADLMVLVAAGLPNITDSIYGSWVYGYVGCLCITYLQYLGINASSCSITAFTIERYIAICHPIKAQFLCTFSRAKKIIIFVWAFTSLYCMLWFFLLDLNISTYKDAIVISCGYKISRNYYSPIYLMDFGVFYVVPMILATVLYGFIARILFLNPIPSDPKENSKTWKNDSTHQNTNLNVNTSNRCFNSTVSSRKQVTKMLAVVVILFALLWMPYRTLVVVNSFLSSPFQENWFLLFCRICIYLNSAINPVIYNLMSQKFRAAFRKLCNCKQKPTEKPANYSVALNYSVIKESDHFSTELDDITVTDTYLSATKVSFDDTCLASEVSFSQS
#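 TRHR-expressing cells loaded with fluo-8 calcium dye were read kinetically (ex 480/em 530) during compound addition, then stimulated with an EC20 of TRH (10 nM final). Enhancement of the Gq-mediated intracellular calcium response was scored.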
# D1 PAM = human D1 dopamine receptor positive modulation; P21728; HEK293 TREx D1 cells, calcium flux, dopamine EC20 potentiation; potentiation, % at 10 µM; hit rate 0.036% among 360,000; in the data active = potentiation above about 30%; also: 0% is about no effect
# D1 antagonist = human D1 dopamine receptor antagonism; P21728; HEK293 TREx D1 cells, calcium flux, dopamine EC80; active compounds read low; activity change, negative = inhibition, % at 10 µM; hit rate 3.2% among 360,000; in the data active = activity change below about -30%; also: % is scaled to controls: 0 for no effect and ±100 for the full control effect
#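 After overnight tetracycline induction at 30 C, force-coupled D1 HEK293 cells took up a no-wash calcium dye at room temperature. Compounds were added and monitored 180 s, and the response to EC80 dopamine was then recorded.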
# D1 agonist = agonists of human D1 dopamine receptor. HEK293 T-REx D1 cells, calcium flux, agonist mode. activation, % at 2 µM. hit rate 1% among 360,000; also: 0% is about no effect
#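 Agonism was scored from calcium flux recorded over 180 s (1 read/s) after pintool compound addition, following a 10-cycle baseline. Cells were inducible force-coupled HEK293 TREx D1, plated overnight at 30 C and loaded with no-wash calcium dye.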
# TRHR ag = activates the human TRH receptor; P34981; activation, % at 2 µM; TRHR cells, calcium flux fluo-8, FDSS agonist mode; hit rate 0.18% among 360,000; also: 0% is about no effect
#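 Agonist-mode FDSS calcium read (Ex 480/Em 530, 1 s cycles) in 1536-well TRHR cells with fluo-8 dye, after 10-cycle baseline and 23 nL compound addition; TRH at EC20 (10 nM final) added afterwards for the enhancer phase.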
# * marks the source's active call; other numbers are inactive results; . = not tested or not shown. Rule as the data show it, unless noted: active = activation above about 30%; inactive = the rest.
SMILES,TRHR PAM,D1 PAM,D1 antagonist,D1 agonist,TRHR ag
Cc1ccc(C)c(NC(=O)CSc2nc(=O)n(Cc3ccccn3)c3c2CCC3)c1,2,1,.,-2,0
O=C(CSc1ncc2c(n1)-c1cc(Cl)ccc1N(Cc1ccccc1)S2(=O)=O)Nc1ccc(F)cc1F,6,4,33,4,1
Cc1ccccc1Nc1cccc2nonc12,-3,-7,-5,40*,10
CCOc1ccccc1C(=O)Nc1c(C(=O)Nc2ccc(F)cc2)oc2ccccc12,43*,-1,7,5,1
COc1ccccc1NS(=O)(=O)c1cccc(C(=O)NNC(=O)c2ccc(=O)[nH]c2)c1,-3,.,-32*,6,0
Cc1ccc(C(=O)NCc2ccc(N(C)C)cc2)cc1NC(=O)c1nsc2ccccc12,-5,2,1,3,0
Cc1ccc(NC(=O)C2=CC(c3ccc(C)cc3)=NS(=O)(=O)N2C)cc1,-2,-6,-2,16,0
COC(=O)c1cccc(C23CC4(C2)[C@H](CN(Cc2ccc(-c5ccccc5)cc2)[C@@H]4c2ccccc2)C3c2ccc(Cl)nc2)c1 (some centres undefined),6,-9,-36*,2,0
CC(=O)c1c(C)n(C)c2ccc(OC(=O)c3ccc([N+](=O)[O-])cc3)cc12,40*,1,-1,6,0
Oc1cccc(-c2nc(-c3cccs3)c(-c3cccs3)[nH]2)c1,-5,-3,9,0,1
CCOc1ccc2nc(N3CCC(C(=O)NC4CCCCC4)CC3)sc2c1,0,0,-3,9,0
COCCn1c(=O)[nH]c2cc(C(=O)NCCCN3CCN(c4ccc(F)cc4)CC3)ccc2c1=O,5,-3,-39*,2,0
Cc1ccc(C(=O)COC(=O)CNC(=O)C(c2ccccc2)c2ccccc2)cc1[N+](=O)[O-],-20,7,-3,3,0
CCCCCCCN1CCN=C1N(C)C,-2,-5,-35*,0,0
CN(Cc1c(C(=O)N(C)Cc2ccccc2)nc2ccccn12)CC1Cc2ccccc2O1 (centres undefined),3,-3,-10,2,-1
Cc1ccc(C)c(N2CCN(C(=O)Cn3c(C)c4cnn(-c5ccccc5)c(=O)c4c3C)CC2)c1,-2,-3,-24,21,-1
Cc1ccc(C(=O)NCCc2ccc(S(N)(=O)=O)cc2)cc1-n1cnc2cccnc21,5,1,-9,0,0
Cc1nc2ccc(NC(=O)c3cc([N+](=O)[O-])cc([N+](=O)[O-])c3Cl)cc2s1,13,-3,-55*,1,0
Cc1ccc2oc(C(=O)Nc3ccc(S(=O)(=O)N4CCCCC4C)cc3)cc(=O)c2c1 (centres undefined),-3,0,-4,6,1
O=C(COC(=O)c1ccccc1O)NCCCc1ccccc1,0,-6,-34*,2,-1
COc1ccc(C)cc1Nc1nc2c(S(=O)(=O)c3cccc(Cl)c3)nnn2c2ccsc12,-1,-8,-24,-1,1
Cc1cc2c3nonc3ccc2n1C,-11,-3,-34*,2,0
COc1ccc(C(=O)NCC(c2cccnc2)N2CCc3ccccc3C2)cc1OC (centres undefined),-2,-2,6,7,0
O=C(Nc1sc2c(c1C(=O)NCc1cccnc1)CCCC2)c1ccco1,3,4,-32*,2,0
O=C(O)c1ccccc1-c1nnc2c(Cl)cc(C(F)(F)F)cn12,7,-3,-38*,1,1
SMILES,TRHR PAM,D1 PAM,D1 antagonist,D1 agonist,TRHR ag
O=C(NCCN1CCCC1)c1ccc(Br)cc1,9,31*,5,1,0
CCCCC[C@]12Cc3ccccc3C(O1)C1=C(CC(C)(C)CC1=O)O2,5,0,1,0,0
CCCN(CCC)C(=O)Cn1c(=O)n(-c2ccc(C)cc2)c(=O)c2ccc(C(=O)NCc3ccccc3Cl)cc21,-13,-1,-66*,3,0
O=S(=O)(Nc1cccc2ccccc12)c1ccc2ccccc2c1,7,-6,-14,4,0
O=C(CCS(=O)(=O)c1cc(Br)cc2c1N(C(=O)C1CC1)CC2)NCc1ccc(Cl)cc1,-17,-1,-1,2,2
Cc1ccccc1NC(=O)CN1C(=O)COc2ccc(S(=O)(=O)N3CCCC3)cc21,-3,0,-16,1,0
COCCn1c(C)cc(C(=O)CSc2cc(C)c3ccccc3n2)c1C,-6,-8,-38*,2,-1
Cc1cc(NC(=O)COc2ccccc2)cc(-c2nc3ccccc3o2)c1O,1,-1,-3,-1,1
CC(C)CC(=O)Nc1nc2nc(-c3ccccc3)cc(=O)n2[nH]1,3,0,-6,0,1
Cc1cccc(-c2cc(NC(=O)COc3ccccc3F)n(-c3ccccc3)n2)c1,3,4,9,2,0
C=CCN1C(=O)/C(=C2/Sc3ccccc3N2CC)SC1=S,-1,-1,16,5,0
CCCOc1ccccc1N/C(N)=N/c1nc(C)cc(C)n1,1,-14,-59*,13,1
O=S(=O)(/C=C/c1ccccc1)Nc1ccc(F)cc1,31*,1,0,7,1
COc1ccccc1C(=O)COC(=O)C(CCSC)NC(=O)COc1ccccc1 (centres undefined),30*,-4,9,4,0
Cc1ccc2[nH]c(CSc3nnc(NC(=O)COc4ccc(F)cc4)s3)cc(=O)c2c1,2,0,0,0,0
COC(=O)c1c(-c2ccc(Cl)cc2)noc1N1CCN(c2cccc(C)c2C)CC1,3,-1,-11,1,0
CCC(Sc1nc2cc(OC)c(OC)cc2c(=O)n1CCc1ccc(OC)c(OC)c1)C(=O)NCCOC (centres undefined),-3,-7,-30*,0,0
O=C1c2cccc3cccc(c23)C(=O)N1Cc1cccnc1,3,-6,20,2,-3
CCOC(=O)c1cc(OC(=O)c2cccc(C)c2)n(-c2ccccc2)n1,8,-1,-3,2,0
N#CC(C#N)=C1C=CC=CN1/C(=C\c1ccco1)C(=O)c1ccc(Br)cc1,3,-11,-48*,5,0
COc1ccccc1-c1nc2c(c(SCc3ccc(F)cc3Cl)n1)Cc1c(CO)cnc(C)c1O2,1,-1,4,1,0
O=C1CC(c2ccccc2Cl)CC(O)=C1C=NCCCO (centres undefined),34*,-10,15,2,0

# From PubChem BioAssay
